Experimental data from PubChem BioAssay AID624255 (Broad Institute, 2012).
Values joined by “and” are separate entries in the source; they are usually repeats but may differ in a detail not shown here. Equal values may be shown once. The campaign covered roughly 77,000 compounds. About 4,600 (6%) were called active. Roughly 1% stayed inconclusive and do not appear here. The sample holds actives, similar compounds and a random draw of the others, so the mix is not that of the screen.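 How the source made its calls: active means mean inhibition above about 93%, with at least 55% of replicates each passing it (limit read from the data, passing the limit was not always enough); inconclusive means only one of those two conditions holds; inactive means neither condition holds.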

Assay: growth inhibition of T. cruzi in host fibroblasts – cell-based, beta-gal Tulahuen parasites, NIH3T3 host, luminescence, primary screen (AID 624255)
Conditions: T. cruzi beta-gal in NIH3T3, GalScreen luminescence, 90 h; at 8.34 µM; stronger effect = higher value

| Compound | inhibition |
| --- | --- |
| C[C@@H]1CN([C@H](C)CO)S(=O)(=O)c2ccc(C3=CCCC3)cc2O[C@H]1CN(C)Cc1ccccc1F | 118% (active) |
| CC(C)(C)[S@@](=O)N1Cc2cc(C(=O)NCc3ccc4c(c3)OCO4)nc(-c3cccc(-c4ccccc4)c3)c2[C@H]1CCO | 99.7% (active) |
| C[C@H](CO)N1C[C@H](C)[C@@H](CN(C)Cc2cccnc2)Oc2ncc(/C=C/c3ccccc3)cc2C1=O | 12.8% (inactive) |
| C[C@H]1CN([C@@H](C)CO)C(=O)CCCn2cc(nn2)CO[C@@H]1CN(C)S(=O)(=O)c1ccc(-c2ccccc2)cc1 | 3.26% (inactive) and 11.9% (inactive) |
| COc1ccc(S(=O)(=O)Nc2ccc3c(c2)C(=O)N([C@H](C)CO)C[C@@H](C)[C@@H](CN(C)CC2CCCCC2)OCCCC[C@@H](C)O3)cc1 | 110% (active) |
| C[C@@H]1CN([C@H](C)CO)S(=O)(=O)c2ccc(/C=C/c3ccccc3)cc2O[C@@H]1CN(C)Cc1ccccc1 | 81.9% (inactive) |
| C[C@H](CO)N1C[C@H](C)[C@H](CN(C)S(C)(=O)=O)Oc2ncc(C3=CCCCC3)cc2C1=O | 47.7% (inactive) |
| O=C(C[C@@H]1CC[C@@H]2[C@H](COC[C@H](O)CN2S(=O)(=O)c2ccc(Cl)cc2)O1)N[C@@H]1CCN(Cc2ccccc2)C1 | 43.9% (inactive) |
| O=S(=O)(c1ccc(F)cc1)N1CCCCN2[C@H](CO)[C@@H](c3ccc(C#CC4CCCC4)cc3)[C@H]2C1 | 88.5% (inactive) |
| CN1C(=O)c2cc(NC(=O)c3cnccn3)ccc2OC[C@@H]2O[C@H](CC(=O)N[C@@H]3CCN(Cc4ccccc4)C3)CC[C@@H]21 | 105% (active) |
| O=C(c1ccc(F)cc1)N1CCCCN2[C@@H](CO)[C@H](c3ccc(-c4ccccc4)cc3)[C@@H]2C1 | 61.8% (inactive) |
| CCC(=O)Nc1ccc2c(c1)C(=O)N(C)[C@@H]1CC[C@@H](CC(=O)NCCc3ccccc3)O[C@H]1CO2 | 49.1% (inactive) |
| O=C([C@@H]1[C@@H](CO)[C@@H]2Cn3c(ccc(-c4ccccc4)c3=O)[C@H]1N2CCC(F)(F)F)N1CCCCC1 | 1.28% (inactive) |
| CCC(=O)N1[C@@H]2c3ccc(-c4cccnc4)c(=O)n3C[C@H]1[C@H](CO)[C@H]2C(=O)N1CCc2ccccc2C1 | 29.4% (inactive) |
| C[C@@H]1CCCCO[C@H](CN(C)C(=O)Nc2cccc3ccccc23)[C@@H](C)CN([C@@H](C)CO)C(=O)c2cc(NC(=O)Nc3ccc(F)cc3)ccc2O1 | 91.1% (inactive) |
| CCCC(=O)Nc1ccc2c(c1)C(=O)N(C)[C@H]1CC[C@@H](CC(=O)NCc3ccccc3)O[C@@H]1CO2 | -21.7% (inactive) |
| C/C=C/c1ccc2c(c1)O[C@H](CN(C)Cc1ccccc1)[C@H](C)CN([C@@H](C)CO)S2(=O)=O | 62.6% (inactive) |
| CCCC#Cc1cnc2c(c1)C(=O)N([C@H](C)CO)C[C@@H](C)[C@@H](CN(C)C(=O)Nc1ccccc1F)O2 | 11.2% (inactive) |
| O=C(NCC[C@@H]1CC[C@@H](NC(=O)c2ccccc2F)[C@H](CO)O1)c1ccc2c(c1)OCO2 | 20.7% (inactive) |
| CCNC(=O)Nc1ccc2c(c1)C(=O)N(C)[C@@H]1CC[C@@H](CC(=O)NCCOC)O[C@@H]1CO2 | 4.1% (inactive) |
| O=C(CN1CCOCC1)NCC[C@H]1CC[C@@H](NC(=O)Nc2ccc(Cl)cc2)[C@@H](CO)O1 | 46.9% (inactive) |

| Compound | inhibition |
| --- | --- |
| CCCNC(=O)C[C@H]1CC[C@H]2[C@@H](COC[C@H](O)CN2C(=O)Nc2c(C)noc2C)O1 | -19.4% (inactive) |
| CC(C)CC#Cc1ccc2c(c1)O[C@H](CN(C)Cc1cccnc1)[C@H](C)CN([C@@H](C)CO)S2(=O)=O | 103% (active) |
| COc1ccc(CN(C)C[C@@H]2Oc3ccc(NS(=O)(=O)c4ccc(OC)cc4)cc3C(=O)N([C@H](C)CO)C[C@H]2C)cc1 | 0.955% (inactive) |
| CC(=O)N1[C@H](C(=O)N(C)C)[C@@H](CO)[C@@H]2Cn3c(ccc(-c4ccccc4)c3=O)[C@@H]21 | 16.7% (inactive) |
| C[C@@H]1CCCCO[C@H](CN(C)Cc2ccc(C(F)(F)F)cc2)[C@H](C)CN([C@H](C)CO)C(=O)c2cc(NC(=O)Nc3ccc(F)cc3)ccc2O1 | 103% (active) |
| C[C@H]1CN([C@@H](C)CO)S(=O)(=O)c2ccc(C#Cc3ccccc3)cc2O[C@H]1CN(C)S(=O)(=O)c1cn(C)cn1 | 27.9% (inactive) |
| C[C@H]1CN([C@@H](C)CO)S(=O)(=O)c2ccc(C#Cc3ccncc3)cc2O[C@@H]1CN(C)C(=O)Nc1ccc2c(c1)OCO2 | 86.1% (inactive) |
| CC(=O)N1[C@H](CO)[C@@H](c2ccc(-c3ccccc3)cc2)[C@H]1CNC(=O)C1CC1 | -18% (inactive) |
| CCCNC(=O)C[C@@H]1CC[C@H]2[C@H](COc3ccc(NC(=O)c4ccc(Cl)cc4)cc3C(=O)N2C)O1 | 29.6% (inactive) |
| OC[C@H]1[C@H](c2ccc(-c3ccccc3F)cc2)[C@H]2CN(Cc3cncnc3)CCCCN21 | 69.5% (inactive) |
| C[C@@H]1CCCCO[C@@H](CN(C)S(=O)(=O)c2ccc(F)cc2)[C@@H](C)CN([C@@H](C)CO)C(=O)c2cc(NC(=O)Nc3ccc4c(c3)OCO4)ccc2O1 | 23.6% (inactive) |
| OC[C@H]1[C@H](c2ccc(-c3cccc(F)c3)cc2)[C@@H]2CN(Cc3cncnc3)CCCCN12 | 107% (active) |
| CC(C)C#Cc1cnc2c(c1)C(=O)N([C@H](C)CO)C[C@@H](C)[C@H](CN(C)Cc1ccccc1)O2 | -6.87% (inactive) |
| CN1c2ccc(-c3ccccc3)cc2[C@@H]2[C@@H](CCN2C(=O)NC2CCCC2)[C@H]1CO | 6.51% (inactive) |
| CC(C)NC(=O)Nc1ccc2c(c1)C(=O)N([C@H](C)CO)C[C@H](C)[C@H](CN(C)C(=O)Nc1ccc(C(F)(F)F)cc1)OCCCC[C@@H](C)O2 | 104% (active) |
| C[C@@H](O)C#Cc1ccc([C@@H]2[C@@H](CO)N3CCCCN(C(=O)c4ccc(F)cc4)C[C@@H]23)cc1 | 26.5% (inactive) |
| CC=Cc1ccc2n(c1=O)C[C@@H]1[C@@H](CO)[C@H](C(=O)N[C@@H](C)c3ccccc3)[C@H]2N1Cc1ccncc1 (mixture of isomers) | 25.6% (inactive) |
| C[C@H](CO)N1C[C@H](C)[C@H](CN(C)Cc2cccnc2)Oc2cc(C#CC3CCCC3)ccc2S1(=O)=O | 97.8% (active) |
| Cn1cnc(S(=O)(=O)N2C[C@@H](O)COC[C@H]3O[C@H](CC(=O)N4CCN(c5ccccc5)CC4)CC[C@@H]32)c1 | -64.3% (inactive) |
| C[C@@H]1CCCCO[C@@H](CN(C)C(=O)Cc2ccccc2)[C@@H](C)CN([C@@H](C)CO)C(=O)c2cc(NC(=O)c3ccccc3)ccc2O1 | 60.5% (inactive) |
| CC(C)C#Cc1ccc([C@H]2[C@H](CO)N3CCCCN(C(=O)NC(C)C)C[C@@H]23)cc1 | 104% (active) |

| Compound | inhibition |
| --- | --- |
| O=C(NC[C@@H]1[C@H](c2ccccc2)[C@H](CO)N1CC1CCCC1)c1cccnc1 | 15.8% (inactive) |
| CNC(=O)C[C@@H]1CC[C@@H]2[C@H](COc3ccc(NC(=O)c4cccs4)cc3C(=O)N2C)O1 | 9.57% (inactive) |
| O=C(C[C@@H]1CC[C@@H]2[C@H](COC[C@@H](O)CN2Cc2ccccc2)O1)NCCc1ccccc1 | 13.4% (inactive) |
| COc1cccc(NC(=O)N(C)C[C@H]2Oc3ncc(C4=CCCCC4)cc3C(=O)N([C@H](C)CO)C[C@H]2C)c1 | -8.07% (inactive) |
| COc1cccc(S(=O)(=O)N(C)C[C@H]2Oc3cc(C#CCN(C)C)ccc3S(=O)(=O)N([C@H](C)CO)C[C@H]2C)c1 | 75.2% (inactive) |
| C[C@@H]1CCCCO[C@H](CN(C)C(=O)c2ccccc2)[C@@H](C)CN([C@H](C)CO)C(=O)c2cc(NC(=O)Nc3cccc4ccccc34)ccc2O1 | -46.1% (inactive) |
| C[C@@H](O)C#Cc1ccc([C@H]2[C@H](CO)N3CCCCN(C(=O)c4ccc(F)cc4)C[C@@H]23)cc1 | -25.9% (inactive) |
| COc1ccc(NC(=O)Nc2ccc3c(c2)C(=O)N([C@@H](C)CO)C[C@H](C)[C@@H](CN(C)Cc2ccc4c(c2)OCO4)O3)cc1 | 31.2% (inactive) |
| COc1ccc(-c2cn(CC[C@@H]3CC[C@@H](NS(=O)(=O)c4ccccc4C)[C@H](CO)O3)nn2)cc1 | -38.7% (inactive) |
| C[C@H](CO)N1C[C@H](C)[C@@H](CN(C)C(=O)Nc2ccc3c(c2)OCO3)OCCCC[C@H](C)Oc2ccc(NC(=O)Nc3ccc(F)cc3)cc2C1=O | -31.4% (inactive) |
| O=C(Cc1ccccn1)NCC[C@H]1CC[C@H](NC(=O)Nc2ccc(F)cc2)[C@@H](CO)O1 | 10.8% (inactive) |
| C[C@@H]1CN([C@@H](C)CO)S(=O)(=O)c2ccc(C#Cc3ccc(F)cc3)cc2O[C@H]1CN(C)C(=O)NC1CCCC1 | 114% (active) |
| O=C(C[C@H]1C=C[C@H](NC(=O)Nc2ccccc2F)[C@@H](CO)O1)NCc1ccc(Cl)cc1 | 27.5% (inactive) |
| COc1ccc(S(=O)(=O)Nc2ccc3c(c2)CC(=O)N([C@H](C)CO)C[C@@H](C)[C@H](CN(C)S(=O)(=O)c2c(C)noc2C)O3)cc1 | -5.62% (inactive) |
| COCC(=O)Nc1ccc2c(c1)[C@@H]1C[C@H](CC(=O)NCc3ccc(Cl)cc3)O[C@H](CO)[C@@H]1O2 | 0.832% (inactive) |
| COc1cccc(S(=O)(=O)N[C@H]2CC[C@@H](CC(=O)NCc3ccc(F)cc3)O[C@@H]2CO)c1 | 47.6% (inactive) |
| C[C@H]1CN([C@@H](C)CO)C(=O)c2cccc(NS(=O)(=O)c3cn(C)cn3)c2O[C@@H]1CN(C)CC1CCCCC1 | 96.2% (active) |
| COc1ccc(NC(=O)N(C)C[C@H]2Oc3cc(-c4ccncc4)ccc3S(=O)(=O)N([C@@H](C)CO)C[C@H]2C)cc1 | 53.3% (inactive) |
| CN1CCN(C(=O)C[C@@H]2C=C[C@@H](NS(=O)(=O)c3cccc(F)c3)[C@@H](CO)O2)CC1 | -46.4% (inactive) |
| C[C@@H]1CCCCO[C@H](CN(C)Cc2ccccc2)[C@H](C)CN([C@H](C)CO)C(=O)c2cc(NS(=O)(=O)c3ccc(Cl)cc3)ccc2O1 | 109% (active) |
